Assay outcomes from PubChem BioAssay.
12-hLO inh – qHTS Assay for Inhibitors of 12-hLO (12-human lipoxygenase); Polyunsaturated fatty acid lipoxygenase ALOX12 (Homo sapiens), P18054; purified 12-hLO, xylenol orange hydroperoxide absorbance; Potency, µM (titrated, usually from 57.1 µM), without a hit: top-dose activity change, negative = inhibition, usual class: inhibitors; 150,000 tested, 0.12% active; also: potency is read from the fitted curve at half-maximal effect; nearly all actives have a fitted effect of over 55% in size
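Xylenol orange chromogenic assay: hydroperoxide from 12hLO oxidises Fe(II), giving red-shifted Fe(III)-XO absorbance. Conditions: 150 nM enzyme, 40 uM arachidonic acid, 25 mM Hepes pH 7.0, 0.01% Triton X-100, 30 min, room temperature.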
15-hLO-2 inh – qHTS Assay for Inhibitors of 15-hLO-2 (15-human lipoxygenase 2) | purified 15hLO-2, xylenol orange hydroperoxide absorbance | Potency, µM (highest dose often 57.1 µM), for the others: at the top dose activity change, negative = inhibition, hits mostly inhibitors | 110,000 tested, 0.56% active; also: potency is read from the fitted curve at half-maximal effect; nearly all actives have a fitted effect of over 60% in size
Target sequence (O15296 whole entry, looked up): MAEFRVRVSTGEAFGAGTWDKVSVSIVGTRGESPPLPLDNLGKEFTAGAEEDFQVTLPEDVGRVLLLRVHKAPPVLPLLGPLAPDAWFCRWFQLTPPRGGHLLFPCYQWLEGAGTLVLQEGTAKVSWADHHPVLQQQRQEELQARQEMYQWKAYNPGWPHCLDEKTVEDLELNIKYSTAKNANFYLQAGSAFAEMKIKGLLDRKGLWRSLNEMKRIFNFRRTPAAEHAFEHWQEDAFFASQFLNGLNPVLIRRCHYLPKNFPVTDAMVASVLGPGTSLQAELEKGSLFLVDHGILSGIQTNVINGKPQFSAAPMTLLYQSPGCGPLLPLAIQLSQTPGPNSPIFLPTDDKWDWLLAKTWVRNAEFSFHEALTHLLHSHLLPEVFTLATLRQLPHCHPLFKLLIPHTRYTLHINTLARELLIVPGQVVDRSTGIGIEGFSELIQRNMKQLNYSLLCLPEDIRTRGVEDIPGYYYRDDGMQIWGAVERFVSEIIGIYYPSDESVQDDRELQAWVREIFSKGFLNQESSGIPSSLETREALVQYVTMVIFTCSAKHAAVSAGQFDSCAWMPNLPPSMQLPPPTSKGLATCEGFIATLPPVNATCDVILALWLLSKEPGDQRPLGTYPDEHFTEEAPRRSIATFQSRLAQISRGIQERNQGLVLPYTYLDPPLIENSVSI
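Purified human 15hLO-2 (50 nM final) preincubated with compounds 15 min at room temperature in 25 mM Hepes pH 7.5, 0.01% Triton X-100, then 45 uM arachidonic acid added for 90 min; hydroperoxide detected via ferrous/xylenol orange, 573/405 nm absorbance ratio.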
PNC assembly inh – High Content Assay for Compounds that inhibit the Assembly of the Perinucleolar Compartment. PC3M PTB-GFP, PNC prevalence imaging, 16 h; hits give low values. activity change (PNC), negative = inhibition, % at 10 µM. 140,000 tested, 3.1% active;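 active = readout at or below -70, meaning at least 70% loss of cells showing the perinucleolar compartment, a nuclear body marking cancer cells; inconclusive = readout between -30 and a set limit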;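 also: plate controls were DMSO wells for no effect and camptothecin positive control wells for full effect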
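PC3M cells stably expressing PTB-GFP, 750–1000 cells/well, treated 16 h at 37 °C with compound (23 nl of library stock), in duplicate. After paraformaldehyde fixation and Hoechst stain, imaged at 20x; PNC prevalence scored by image analysis.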
* hit, by the source's call; ? = inconclusive; nt = not tested or not shown; [ ] = remark or other dose. This is a sample that favours compounds with a hit; in the whole collection about 3.2% have one here. Unless noted, calls follow the shape of the dose curve; as a rule, active = well fitted curve in the direction sought with a large enough effect; inconclusive = small, poorly fitted or top-dose-only effect, or another doubt; inactive = no such curve, though single readings can be large; an effect the other way counts as inactive or inconclusive. Unless noted, % is scaled to controls: 0 for no effect and ±100 for the full control effect.

SMILES | 12-hLO inh | 15-hLO-2 inh | PNC assembly inh
CCCOC(=O)Nc1ccc(C(N)=O)cc1 | -4% | 4% | ?
CC(C)N(CCNC(=O)C1CCN(S(=O)(=O)N2CCOCC2)CC1)Cc1ccccc1 | 2% | nt | -102*
CC(C)(C)c1ccc(O)c(O)c1 | -14% | 5µM* | nt
CCC1=Nc2cc(C(=O)NCc3ccco3)ccc2Sc2ccccc21 | 0% | nt | -7
O=C(N/N=C/c1ccc2c(c1)OCO2)C(O)c1ccccc1 (stereo unspecified) | 2% | nt | -27
CCN(CC)S(=O)(=O)c1ccc(F)c(C(=O)NCCC(C)C)c1 | 0% | nt | -100*
Cc1ccc(Nc2nnc(SCC(=O)Nc3cccnc3Cl)s2)cc1C | 0% | nt | ?
O=C1CC(Nc2ccc(N3CCOCC3)cc2)C(=O)N1c1ccccc1 (stereo unspecified) | ? | ? | 11
Cc1ccc(-c2cc(-c3ccccc3C)[nH]n2)c(O)c1 | -29% | nt | 26
COCCN(C(=O)C(C)C)c1nnc(-c2cccc(C)c2)s1 | -15% | 9% | ?
CCOC(=O)c1nonc1NC(C)=O | 5% | nt | -100*
Cc1ccccc1Cn1nc(C)c(NC(=O)/C=C/c2cnn(C)c2C)c1C | -1% | nt | ?
CCOc1ccc(NC(=O)c2ccccc2CO)cc1 | -2% | -1% | 9
Cc1ccccc1NC(=O)/C(C#N)=C\c1ccsc1 | -1% | nt | 48
CCOC(=O)CCNC(=O)Nc1ccc2nc(C)n(Cc3ccc(Cl)cc3)c(=O)c2c1 | -11% | 2% | -18
CC[n+]1c(C)sc2c(C)cc(C)cc21 | -7% | -8%[11.4 µM] | -99*
Cc1ccc(-c2cc(C(=O)N3CCN(c4ccc(F)cc4)CC3)c3ccccc3n2)o1 | -14% | 13µM* | ?
CC#CCN1c2ccccc2[C@]23C[C@@H](C(=O)OC)N(S(=O)(=O)c4ccc5c(c4)OCCN5C)C2=NC(C(=O)OC)=C(C(=O)OC)[C@H]13 | -2%[11.4 µM] | nt | nt
COC(=O)c1cccc(C23CC4(C2)[C@H](CN(CC2CCCCC2)[C@@H]4c2ccccc2)C3c2ccc(Cl)nc2)c1 (stereo partly specified) | -12% | 10% | nt
Cc1c(C(=O)NCc2ccc3c(c2)OCO3)oc2ccc(S(=O)(=O)N3CCC(C)CC3)cc12 | -5% | nt | -100*
COc1ccc(OC)c2c(=S)c3ccccc3[nH]c12 | 25µM* | -7% | nt
COc1cc(/C=C/c2nnc3c4ccccc4ncn23)cc(OC)c1OC | 0% | nt | 48
CCOC(=O)N(NC(=O)C(O)(CC(C)C)CC(C)C)c1ccccc1 | -5% | nt | 6
Cc1sc(-n2c(C)ccc2C)c(C#N)c1C | -5% | -27% | 17
Cc1cccc(OCCCC(=O)NC(C)C)c1 | -3% | 2% | -80*
SMILES | 12-hLO inh | 15-hLO-2 inh | PNC assembly inh
COc1ccc(NC(=O)c2oc3cc(C)c(C)cc3c2C)c(OC)c1 | 4% | nt | 7
CC(C)(C)OC(=O)N[C@@H](Cc1ccccc1)c1nnc(S(=O)(=O)Cc2cccc(F)c2)o1 | -13% | ? | -107*
O=C(Cn1c(C(F)(F)F)nc2ccccc21)OCC(=O)c1c[nH]c2ccccc12 | -1% | nt | -26
O=C(Nc1ccc2c(c1)CCC2)c1cc(S(=O)(=O)N2CCN(c3ccccc3)CC2)ccc1Cl | -2% | -8% | ?
Cc1ccc(S(=O)(=O)n2ccc3cccnc32)cc1 | -4% | nt | -100*
CC(Cl)C(=O)Nc1ccccc1C#N (stereo unspecified) | -2% | nt | -20
CC(C)Cn1c(CNC(=O)c2ccccc2)nc2ccccc21 | 1% | 44% | 4
CCN(c1cccc(C)c1)S(=O)(=O)c1ccc2c(c1)CCN2C(C)=O | -5% | -1% | 29
COc1ccc(C(=O)NCCn2ccc3ccccc32)cc1 | -4% | -3% | ?
Cc1csc(=O)n1CC(=O)OCc1cccc2ccccc12 | 7% | nt | -100*
CSC(=S)N(C)C1CCS(=O)(=O)C1 (stereo unspecified) | -4% | nt | ?
O=C(O)CCCCn1c(SCC(=O)Nc2ccccc2C(F)(F)F)nc2ccsc2c1=O | -4% | nt | -113*
CCN(CC)C(=S)SCC(=O)NC12CC3CC(CC(C3)C1)C2 | -6% | nt | 5
Cn1cccc1C(=O)N1CCC2(CC1)CN(Cc1cc(C(F)(F)F)cc(C(F)(F)F)c1)C2 | -8% | 7% | nt
S=c1[nH]nc(-c2cccnc2)n1-c1ccccc1 | 1% | nt | -88*
CCCCN(CCCNC(=O)C1CCN(S(=O)(=O)N2CCOCC2)CC1)Cc1ccccc1 | -8% | 2% | -2
c1ccc(NCc2nnc3n2CCCCC3)cc1 | -1% | -7% | 43
CN(C)S(=O)(=O)c1cc(NC(=O)COC(=O)CCSc2ccc(Cl)cc2)ccc1Cl | -2% | nt | -88*
Cc1cc(NC(=O)CSc2nnc(Cc3ccccc3)n2C)no1 | -3% | nt | ?
CCSC[C@@H](N)C(=O)O | -3%[11.4 µM] | 2%[11.4 µM] | nt
O=C(Nc1ccn(Cc2ccccc2F)n1)c1ccc(COc2ccc(Br)cc2)cc1 | -11% | -9% | -108*
Cn1c(SCc2nc(-c3ccccc3)no2)nnc1-c1cccs1 | -7% | nt | 56
CCOC(=O)Cn1nnc(-c2cccc(OC)c2)n1 | 2% | 10% | ?
COCCOC(=O)C1=C(N)Oc2c(oc(CO)cc2=O)C1c1c(F)cccc1Cl (stereo unspecified) | -1% | 0% | 30
O=C(Nc1ncc(Cc2ccc(SC(F)F)cc2)s1)c1ccc(OC(F)F)cc1 | 2% | nt | -86*
SMILES | 12-hLO inh | 15-hLO-2 inh | PNC assembly inh
N=C(N)SCCc1ccc(OCc2ccc([N+](=O)[O-])cc2)cc1 | -23% | 39% | nt
COc1ccc(S(=O)(=O)N(C)CC(=O)Nc2c(F)cccc2F)cc1 | -3% | 2%[11.4 µM] | -103*
COc1ccc(OC)c(NC(=O)C23CCC(C)(C(=O)C2)C3(C)C)c1 (stereo unspecified) | -3% | 3%[11.4 µM] | -86*
Nc1cc(C(F)(F)F)ccc1C(=O)O | -3% | nt | -3
CC(C)Oc1cccc(C(=O)Nc2ccccc2N2CCOCC2)c1 | -4% | 4% | 5
CC(OC(=O)c1ccc([N+](=O)[O-])s1)C(=O)Nc1ncc(Cl)cc1Cl (stereo unspecified) | -1% | nt | 66
Cn1ncc(Cl)c1C(=O)Nc1ccc(Cl)cn1 | -5% | nt | -100*
Cc1ccc(NC(=O)CCc2c(C)nc3ncnn3c2C)cc1 | 4% | ? | 59
O=c1cnc2cnc(N3CCOCC3)nc2n1Cc1ccc(F)cc1 | 1% | -7% | nt
CC(=O)Nc1ccc(/C=N/NC(=O)c2cc3ccccc3nc2C)cc1 | 0% | nt | ?
CC/C(=N\NC(=O)C(N)=O)c1ccccc1O | 3% | nt | 2
